This note sets out measurements from PubChem BioAssay (EPA / NIEHS).

Read-out in assay [1]: Transforming growth factor beta 1 (TGFb1), TGFB1 (gene 7040)
Description: BSK_KF3CT_TGFb1: BioMAP Diversity Plus: KF3CT Assay for Transforming growth factor beta 1 (TGFb1) Biomarker Activity (AID 2283072). Particulars: primary human keratinocytes with fibroblasts; actives raise or lower the signal. The gist of the method: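 KF3CT co-culture (keratinocytes + fibroblasts), 24 h exposure → TGF-b1 ELISA → bidirectional fit, DMSO = baseline. Parallel SRB total-protein staining (0.1% SRB, 10% TCA fixation, 560 nm) for cytotoxicity.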

Read-out in assay [2]: C-C motif chemokine 2 (Homo sapiens) (UniProt P13500)
Description: BSK_KF3CT_MCP1: BioMAP Diversity Plus: KF3CT Assay for Monocyte Chemoattractant Protein 1 (MCP1/CCL2) Biomarker Activity (AID 2283073). The settings on record: primary human keratinocytes with fibroblasts; actives raise or lower the signal. The gist of the method:
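KF3CT skin co-culture (keratinocytes/foreskin fibroblasts), 24 h post-dose; MCP-1 by ELISA; gain/loss of signal fit bidirectionally vs DMSO baseline.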

Read-out in assay [3]: Matrix Metallopeptidase 9 (MMP9), MMP9 (gene 4318)
The assay can be described thus: BSK_KF3CT_MMP9: BioMAP Diversity Plus: KF3CT Assay for Matrix Metallopeptidase 9 (MMP9) Biomarker Activity (AID 2283074).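 As to AC50: MMP9 protein level quantified by ELISA in the co-culture.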 Particulars: primary human keratinocytes with fibroblasts; actives raise or lower the signal. The gist of the method: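 ELISA read-out of MMP-9 at 24 h post-dosing in a co-culture of human skin keratinocytes and foreskin fibroblasts. Gain or loss of signal was fitted in both directions against DMSO.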

Read-out in assay [4]: CD40, CD40 (gene 958)
Description: BSK_LPS_CD40: BioMAP Diversity Plus: LPS Assay for CD40 Biomarker Activity (AID 2283076). The settings on record: primary human HUVEC with PBMC; actives raise or lower the signal. The gist of the method:
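ELISA readout of CD40 in HUVEC/PBMC co-culture (BSK_LPS system), 24 h post-dosing; bidirectional curve fit, DMSO baseline; parallel SRB total-protein staining for cytotoxicity.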

Read-out in assay [5]: E-selectin (Homo sapiens) (UniProt P16581)
The assay can be described thus: BSK_LPS_Eselectin: BioMAP Diversity Plus: LPS Assay for Eselectin Biomarker Activity (AID 2283077). Particulars: primary human HUVEC with PBMC; actives raise or lower the signal. An outline of the steps: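 ELISA readout of E-selectin, 24 h post-dose, HUVEC + PBMC co-culture (LPS system). Gain or loss of signal vs DMSO baseline, bidirectional fit.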

Read-out in assay [6]: Interleukin-8 (IL8), CXCL8 (gene 3576)
Description: BSK_LPS_IL8: BioMAP Diversity Plus: LPS Assay for Interleukin-8 (IL8) Biomarker Activity (AID 2283078). The settings on record: primary human HUVEC with PBMC; actives raise or lower the signal. The gist of the method:
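HUVEC + PBMC co-culture, LPS-activated; test chemicals dosed, IL-8 read by ELISA at 24 h. Bidirectional curve fit vs DMSO baseline (gain or loss of signal).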

The nature of assay [7]: BSK_LPS_SRB: Viability Assessment in the BioMAP Diversity Plus: LPS Assay (AID 2283079).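 Also: total protein by sulforhodamine B absorbance as a cytotoxicity measure; measured one day after compound addition.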 Particulars: primary human HUVEC with PBMC. An outline of the steps:
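HUVEC + PBMC co-culture, LPS-stimulated; compound 24 h. 10% TCA fix, 0.1% SRB stain, A560. Bidirectional fit vs DMSO.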

Read-out in assay [8]: Interleukin-1 alpha (IL1a), IL1A (gene 3552)
The assay can be described thus: BSK_LPS_IL1a: BioMAP Diversity Plus: LPS Assay for Interleukin-1 alpha (IL1a) Biomarker Activity (AID 2283080). Particulars: primary human HUVEC with PBMC; actives raise or lower the signal. An outline of the steps: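 HUVEC/PBMC co-culture, LPS system; 24 h after dosing; IL-1a by ELISA; gain or loss of signal fitted bidirectionally vs DMSO baseline.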

Assay [9] in a line: BSK_LPS_PGE2: BioMAP Diversity Plus: LPS Assay for Prostaglandin E2 (PGE2) Biomarker Activity (AID 2283082). The settings on record: primary human HUVEC with PBMC; actives raise or lower the signal. An outline of the steps: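 Compounds were added to the LPS co-culture of endothelium and PBMC, and PGE2 was measured by ELISA after 24 h. Responses in either direction were fitted with DMSO as baseline.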

Read-out in assay [10]: Macrophage colony-stimulating factor (MCSF), CSF1 (gene 1435)
Description: BSK_LPS_MCSF: BioMAP Diversity Plus: LPS Assay for Macrophage colony-stimulating factor (MCSF) Biomarker Activity (AID 2283083). Particulars: primary human HUVEC with PBMC; actives raise or lower the signal. An outline of the steps:
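HUVEC + PBMC co-culture (human primary), 24 h post-dose; M-CSF by ELISA; gain/loss of signal fitted bidirectionally vs DMSO baseline.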

Read-out in assay [11]: Tissue Factor, F3 (gene 2152)
Description: BSK_LPS_TissueFactor: BioMAP Diversity Plus: LPS Assay for Tissue Factor Biomarker Activity (AID 2283084). Particulars: primary human HUVEC with PBMC; actives raise or lower the signal. An outline of the steps: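 HUVEC/PBMC co-culture, LPS-activated; CD142 ELISA read 24 h post-dose; bidirectional curve fit vs DMSO negative control.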

Read-out in assay [12]: Vascular cell adhesion molecule 1 (VCAM1), VCAM1 (gene 7412)
The assay can be described thus: BSK_LPS_VCAM1: BioMAP Diversity Plus: LPS Assay for Vascular cell adhesion molecule 1 (VCAM1) Biomarker Activity (AID 2283086). Particulars: primary human HUVEC with PBMC; actives raise or lower the signal. The gist of the method: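 Cells are dosed in an LPS-stimulated endothelial/mononuclear co-culture and, after 24 h, VCAM-1 is quantified by ELISA. Activity in either direction is fitted relative to the DMSO negative control.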

Read-out in a further assay: CD38, CD38 (gene 952)
The assay can be described thus: BSK_SAg_CD38: BioMAP Diversity Plus: SAg Assay for CD38 Biomarker Activity (AID 2283087). The settings on record: primary human HUVEC with PBMC; actives raise or lower the signal. The gist of the method: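 CD38 quantified by ELISA (fluorescence) in a superantigen-activated endothelial cell–PBMC co-culture at 24 h post-dose. Activity fitted in both directions relative to DMSO; parallel SRB and Alamar Blue cytotoxicity read-outs.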

Read-out in assay [13]: CD40, CD40 (gene 958)
Description: BSK_SAg_CD40: BioMAP Diversity Plus: SAg Assay for CD40 Biomarker Activity (AID 2283088). The settings on record: primary human HUVEC with PBMC; actives raise or lower the signal. The gist of the method: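 HUVEC/PBMC co-culture, 24 h post-dose; CD40 by ELISA, fluorescence intensity; bidirectional fit vs DMSO negative control.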

Read-out in the next assay: CD69, CD69 (gene 969)
Description: BSK_SAg_CD69: BioMAP Diversity Plus: SAg Assay for CD69 Biomarker Activity (AID 2283089).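 As to AC50: cell surface CD69 protein quantified by ELISA with fluorescence detection.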 Particulars: primary human HUVEC with PBMC; actives raise or lower the signal. An outline of the steps: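 HUVEC co-cultured with PBMC were dosed with chemical, and CD69 was measured by ELISA with fluorescence read-out 24 h later. Bidirectional curve fitting used DMSO as negative control and activity baseline.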

Read-out in assay [14]: Monocyte Chemoattractant Protein-1 (MCP1), CCL2 (gene 6347)
Description: BSK_SAg_MCP1: BioMAP Diversity Plus: SAg Assay for Monocyte Chemoattractant Protein-1 (MCP1) Biomarker Activity (AID 2283090). Particulars: primary human HUVEC with PBMC; actives raise or lower the signal. An outline of the steps:
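Values derive from bidirectional fitting of ELISA-measured MCP1 against DMSO controls. Readings were taken 24 h after dosing human vascular endothelial cells co-cultured with peripheral blood mononuclear cells under superantigen stimulation.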

Read-out in assay [15]: E-selectin (Homo sapiens) (UniProt P16581)
Description: BSK_SAg_Eselectin: BioMAP Diversity Plus: SAg Assay for Eselectin Biomarker Activity (AID 2283091). The settings on record: primary human HUVEC with PBMC; actives raise or lower the signal. An outline of the steps:
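E-selectin ELISA readout at 24 h post-dosing in human umbilical vein endothelial cell/PBMC co-culture; gain or loss of signal fitted relative to DMSO baseline.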

Read-out in assay [16]: Tumor necrosis factor (Homo sapiens) (UniProt P01375)
The assay can be described thus: BSK_LPS_TNFa: BioMAP Diversity Plus: LPS Assay for Tumour Necrosis Factor alpha (TNFa) Biomarker Activity (AID 2283085). Particulars: primary human HUVEC with PBMC; actives raise or lower the signal. The gist of the method:
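Cells (umbilical vein endothelium plus peripheral blood mononuclear cells) were dosed with chemical, incubated 24 h, then TNFa was quantified by ELISA; values derive from bidirectional fitting with DMSO as baseline.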

Read-out in assay [17]: Monocyte Chemoattractant Protein-1 (MCP1), CCL2 (gene 6347)
The assay can be described thus: BSK_LPS_MCP1: BioMAP Diversity Plus: LPS Assay for Monocyte Chemoattractant Protein-1 (MCP1) Biomarker Activity (AID 2283081).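 Also: secreted MCP-1 protein quantified by ELISA in culture supernatant.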 Particulars: primary human HUVEC with PBMC; actives raise or lower the signal. An outline of the steps:
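ELISA read-out of MCP-1 after 24 h chemical dosing of a human umbilical vein endothelial cell/peripheral blood mononuclear cell co-culture stimulated with LPS. Gain or loss of signal fitted relative to DMSO controls.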

The source made the active and inactive calls. The calls were made as follows: active = hit-call score of the fitted dose curve at least 0.9, where 1 is the maximum; inactive = score below 0.9.

Chain of Tumor necrosis factor (Homo sapiens) (P01375 whole entry, looked up): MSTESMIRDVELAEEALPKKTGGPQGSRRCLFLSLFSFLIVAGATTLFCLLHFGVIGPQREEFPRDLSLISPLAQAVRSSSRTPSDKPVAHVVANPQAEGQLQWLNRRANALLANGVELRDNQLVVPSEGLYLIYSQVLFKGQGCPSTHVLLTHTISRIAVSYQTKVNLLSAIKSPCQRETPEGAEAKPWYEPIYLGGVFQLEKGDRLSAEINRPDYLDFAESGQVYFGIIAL
Chain of E-selectin (Homo sapiens) (P16581 whole entry, looked up): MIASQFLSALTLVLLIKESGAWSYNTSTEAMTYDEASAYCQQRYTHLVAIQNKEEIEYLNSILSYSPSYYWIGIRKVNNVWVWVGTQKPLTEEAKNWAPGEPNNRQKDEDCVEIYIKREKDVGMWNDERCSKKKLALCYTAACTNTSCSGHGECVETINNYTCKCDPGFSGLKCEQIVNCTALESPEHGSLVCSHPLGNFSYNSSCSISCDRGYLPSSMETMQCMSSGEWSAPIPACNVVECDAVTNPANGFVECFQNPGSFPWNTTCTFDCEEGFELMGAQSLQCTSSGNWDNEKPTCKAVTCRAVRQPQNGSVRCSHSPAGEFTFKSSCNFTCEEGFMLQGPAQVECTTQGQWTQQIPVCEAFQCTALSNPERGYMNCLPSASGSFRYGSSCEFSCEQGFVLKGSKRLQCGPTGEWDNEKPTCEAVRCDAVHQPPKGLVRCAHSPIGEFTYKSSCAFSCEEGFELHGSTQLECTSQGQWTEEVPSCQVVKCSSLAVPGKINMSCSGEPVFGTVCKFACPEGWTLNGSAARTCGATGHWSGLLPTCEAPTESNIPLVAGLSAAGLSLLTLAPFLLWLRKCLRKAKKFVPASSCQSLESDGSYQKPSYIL

Broadly, the AC50 is the midpoint of the concentration-response curve, whichever way the signal moves. For the compound `O=C(O)Cc1ccccc1Nc1c(Cl)cccc1Cl`, the outcome in [1] is “inactive”; in [3] it was “inactive”; with CD40, CD40 (gene 958) [4] it was “inactive”; in [5], “inactive”; in [6], “inactive”; in assay [7] it was “inactive”. Besides, the outcome in [8] was “inactive”; in [11] it was “inactive”; in [12] it was “inactive”; with CD38, CD38 (gene 952) it was “inactive”; with CD40, CD40 (gene 958) [13], “inactive”; with CD69, CD69 (gene 969), “inactive”. For the same compound, the result in assay [14] and in assay [15] was inactive. In addition, the AC50 in assay [2] was 8.68 µM (active); in [9], 0.291 µM (active); in assay [10] it was 16.6 µM (active).

With `CC1(C)CC(N=C=O)CC(C)(CN=C=O)C1` (configuration not stated), the outcome is “inactive” in assay [1]; “inactive” in [2]; “inactive” in [3]; “inactive” in the assay with CD40, CD40 (gene 958) [4]; “inactive” in assay [5]; “inactive” in assay [6]. For the same compound, the result in [7], in assay [8], in assay [9], in assay [11], in assay [16] and in assay [12] was inactive. The outcome with CD38, CD38 (gene 952) was “inactive”; in the assay with CD40, CD40 (gene 958) [13], “inactive”; with CD69, CD69 (gene 969), “inactive”; in assay [15], “inactive”.

Turning to `CN1CCN(Cc2cc(-c3ccc4[nH]c(=O)oc4c3)co2)[C@@H](c2ccc(F)cc2)C1`, the outcome in assay [1] was “inactive”; in assay [2] it was “inactive”; in the assay with CD40, CD40 (gene 958) [4], “inactive”; in assay [5], “inactive”; in assay [6] it was “inactive”; in assay [8], “inactive”. Besides, the result in assay [9], in assay [11] and in [16] was inactive. The half-maximal activity concentration (AC50) in [3] is 17.6 µM (active); in assay [7] it was 25.9 µM (active); in [17] it was 22.5 µM (active); with CD38, CD38 (gene 952), 31.5 µM (active); with CD40, CD40 (gene 958) [13], 26.8 µM (active); with CD69, CD69 (gene 969) it was 17.6 µM (active). Moreover, the AC50 in [14] is 11.5 µM (active); in assay [15], 11.2 µM (active).

As for `CCCCC(CC)COC(=O)CC(C(=O)OCC(CC)CCCC)S(=O)(=O)O` (configuration not stated), the AC50 in [1] is 2.66 µM (active); in [2], 3.25 µM (active); in [3], 4.84 µM (active); in the assay with CD40, CD40 (gene 958) [4] it was 32.3 µM (active); in [5] it was 38 µM (active); in assay [6] it was 31.6 µM (active). Moreover, the concentration at half-maximal activity (AC50) in assay [7] is 30.7 µM (active); in assay [8], 32.3 µM (active); in assay [10], 31.4 µM (active); in [11] it was 32 µM (active); in [12], 36.5 µM (active); with CD38, CD38 (gene 952), 35.3 µM (active). Further, the half-maximal activity concentration (AC50) with CD40, CD40 (gene 958) [13] was 35.5 µM (active); in the assay with CD69, CD69 (gene 969), 32.1 µM (active); in [15] it was 34.1 µM (active). Further, the result in [9] and in assay [16] was inactive.
